# Inconclusive results are not listed. Active and inactive are the calls of the source. The calls were made as follows: active = hit-call score of the fitted dose curve at least 0.9, where 1 is the maximum; inconclusive = response in the unintended direction; inactive = score below 0.9.
# Molecular target: rat Serotonin, 5-Hydroxytryptamine Receptor (5HT), Non-Selective Binding, Htr1a (gene 24473) (UniProt P19327)
# Assay: NVS_GPCR_r5HT_NonSelective: NovaScreen (NVS) G Protein-Coupled Receptor Assay for rat Serotonin, 5-Hydroxytryptamine Receptor (5HT), Non-Selective Binding (AID 2283295)
# Summary of the method: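 Radioligand displacement on rat cortical membranes, 1 h incubation, filter-based scintillation counting. Primary duplicates at 25 uM, actives retested in concentration series; loss of signal fitted against DMSO as baseline.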
# Sequence of rat Serotonin, 5-Hydroxytryptamine Receptor (5HT), Non-Selective Binding, Htr1a (gene 24473) (P19327 whole entry, looked up): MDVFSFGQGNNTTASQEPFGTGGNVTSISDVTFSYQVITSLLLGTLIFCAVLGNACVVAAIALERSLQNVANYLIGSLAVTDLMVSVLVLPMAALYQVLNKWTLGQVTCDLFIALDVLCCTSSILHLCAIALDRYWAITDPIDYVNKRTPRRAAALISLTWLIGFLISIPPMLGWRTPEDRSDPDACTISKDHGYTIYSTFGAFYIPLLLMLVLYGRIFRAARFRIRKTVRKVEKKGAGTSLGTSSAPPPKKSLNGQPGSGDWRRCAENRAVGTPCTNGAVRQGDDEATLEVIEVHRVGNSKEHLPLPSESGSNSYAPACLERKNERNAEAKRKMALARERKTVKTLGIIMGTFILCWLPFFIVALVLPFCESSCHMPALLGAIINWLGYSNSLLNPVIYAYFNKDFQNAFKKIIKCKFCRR
SMILES,AC50,outcome
CN1CCN(c2ccccc2/C=C2\SCCN(c3ccc(Cl)c(Cl)c3)C2=O)CC1,11.9 µM (active),–
CC(=O)NC1(c2cccc(F)c2)CCN(CC[C@@]2(c3ccc(Cl)c(Cl)c3)CN(c3ccccc3)C(=O)CO2)CC1,2.9 µM (active),–
CCCOc1sc(C(=O)N2CCC(c3cc(CN)ccc3F)CC2)c(C)c1Br,11.1 µM (active),–
CCN(CC)CCNc1ccc(CNC=O)c2sc3ccc(OC)cc3c(=O)c12,40.2 µM (active),–
O=[N+]([O-])c1ccc(O)cc1,–,inactive

# System: rat Adrenergic, Alpha 1B Receptor (Adra1B), gene 24173
# Assay: NVS_GPCR_rAdra1B: NovaScreen (NVS) G Protein-Coupled Receptor Assay for rat Adrenergic, Alpha 1B Receptor (Adra1B) (AID 2283297)
# Protocol: NVS_GPCR_rAdra1B is a biochemical, single-readout assay that uses extracted gene-proteins from Rat liver membranes in a tissue-based cell-free assay. Measurements were taken 1 hour after chemical dosing in a 48-well plate.NVS_GPCR_rAdra1B is one of one assay component(s) measured or calculated from the NVS_GPCR_rAdra1B assay. It is designed to make measurements of radioligand binding, a form of binding reporter, as detected with scintillation counting signals by Filter-based radiodetection technology.Data from the assay component NVS_GPCR_rAdra1B was analyzed into 1 assay endpoint. This assay endpoint, NVS_GPCR_rAdra1B, was analyzed in the positive analysis fitting direction relative to DMSO as the negative control and baseline of activity. Using a type of binding reporter, loss-of-signal activity can be used to understand changes in the binding as they relate to the gene Adra1b. Furthermore, this assay endpoint can be referred to as a primary readout, because the performed assay has only produced 1 assay endpoint. To generalize the intended target to other relatable targets, this assay endpoint is annotated to the gpcr intended target family, where the subfamily is rhodopsin-like receptor.
# Binding assays used specific radioligands (tritiated, iodinated) with non-radioactive competitive displacement ligands in agonist or antagonist protocols (as indicated) and various reference compounds and inhibitors to titrate specific binding to receptors and transporters. Most enzyme assays (CYPs, kinases, phosphatases, proteases, HDACs) used recombinant protein and specific substrates (fluorescence mostly, some colorimetric and radioactive) and inhibitors, followed by a biochemical separation of substrate and product. All assays for the biochemical HTS were initially run in duplicate at a single concentration (10 uM for CYP450 assays and 25 uM for all others). […] Each assay was run with positive and negative controls, and concurrent controls on every plate. The follow-up (secondary) screen tested active chemical-pairs in concentration series, as well as a few additional assays not tested in the primary screen, some selected negative inactives, and several cases re-run in the concentration series for confirmatory purposes.
SMILES,AC50,outcome
CCCOc1sc(C(=O)N2CCC(c3cc(CN)ccc3F)CC2)c(C)c1Br,17.3 µM (active),–
NC(=O)N(O)[C@@H]1C=C[C@H](Oc2cccc(Oc3ccc(F)cc3)c2)C1,–,inactive
CC[C@H](C)[C@@H](C(=O)O)n1sc2ccccc2c1=O,–,inactive
CCN(CC)CCNc1ccc(CNC=O)c2sc3ccc(OC)cc3c(=O)c12,19.4 µM (active),–
CCCCCCCC(=O)O,–,inactive
CCCCCCCCCCCCc1ccccc1S(=O)(=O)O,30.9 µM (active),–

# Molecular target: rat Adrenergic Receptor, Beta (Adrb), Non-selective Binding, Adrb1 (gene 24925) (UniProt P18090)
# Assay: NVS_GPCR_rAdrb_NonSelective: NovaScreen (NVS) G Protein-Coupled Receptor Assay for rat Adrenergic Receptor, Beta (Adrb), Non-selective Binding (AID 2283298)
# Summary of the method: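 Non-selective beta-adrenergic radioligand binding in rat cortical membranes, 1 h incubation, filter-based scintillation read-out. Primary screen 25 uM in duplicate; hits retested in concentration-response up to 50 uM, DMSO baseline.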
# Sequence of rat Adrenergic Receptor, Beta (Adrb), Non-selective Binding, Adrb1 (gene 24925) (P18090 whole entry, looked up): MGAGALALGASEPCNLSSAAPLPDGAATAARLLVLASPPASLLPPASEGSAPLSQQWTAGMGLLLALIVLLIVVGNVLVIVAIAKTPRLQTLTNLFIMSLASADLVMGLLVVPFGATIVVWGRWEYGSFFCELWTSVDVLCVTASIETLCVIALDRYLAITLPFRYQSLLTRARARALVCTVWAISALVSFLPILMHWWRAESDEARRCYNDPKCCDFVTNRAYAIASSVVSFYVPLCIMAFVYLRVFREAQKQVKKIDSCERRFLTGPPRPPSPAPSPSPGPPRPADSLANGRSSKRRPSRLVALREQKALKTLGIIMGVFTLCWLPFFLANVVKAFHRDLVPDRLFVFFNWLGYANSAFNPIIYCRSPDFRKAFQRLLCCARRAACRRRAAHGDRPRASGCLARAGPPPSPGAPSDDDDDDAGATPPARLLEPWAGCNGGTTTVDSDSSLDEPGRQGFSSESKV
SMILES,AC50,outcome
CN1CCN(c2ccccc2/C=C2\SCCN(c3ccc(Cl)c(Cl)c3)C2=O)CC1,2.29 µM (active),–
CCCOc1sc(C(=O)N2CCC(c3cc(CN)ccc3F)CC2)c(C)c1Br,3.95 µM (active),–
O=c1c(-c2ccc(O)cc2)coc2cc(O)ccc12,–,inactive
CC(C)CCCCCCOC(=O)CCCCC(=O)OCCCCCCC(C)C,–,inactive

# Molecular target: rat Adrenergic Receptor, Alpha 2 (Adra2), Non-selective Binding, Adra2a (gene 25083) (UniProt P22909)
# Assay: NVS_GPCR_rAdra2_NonSelective: NovaScreen (NVS) G Protein-Coupled Receptor Assay for rat Adrenergic Receptor, Alpha 2 (Adra2), Non-selective Binding (AID 2283299)
# Summary of the method: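 Rat cortical membranes, radioligand competitive displacement read by filter-based scintillation counting 1.25 hours after dosing. Primary screen in duplicate at 25 uM; actives followed up in concentration series.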
# Sequence of rat Adrenergic Receptor, Alpha 2 (Adra2), Non-selective Binding, Adra2a (gene 25083) (P22909 whole entry, looked up): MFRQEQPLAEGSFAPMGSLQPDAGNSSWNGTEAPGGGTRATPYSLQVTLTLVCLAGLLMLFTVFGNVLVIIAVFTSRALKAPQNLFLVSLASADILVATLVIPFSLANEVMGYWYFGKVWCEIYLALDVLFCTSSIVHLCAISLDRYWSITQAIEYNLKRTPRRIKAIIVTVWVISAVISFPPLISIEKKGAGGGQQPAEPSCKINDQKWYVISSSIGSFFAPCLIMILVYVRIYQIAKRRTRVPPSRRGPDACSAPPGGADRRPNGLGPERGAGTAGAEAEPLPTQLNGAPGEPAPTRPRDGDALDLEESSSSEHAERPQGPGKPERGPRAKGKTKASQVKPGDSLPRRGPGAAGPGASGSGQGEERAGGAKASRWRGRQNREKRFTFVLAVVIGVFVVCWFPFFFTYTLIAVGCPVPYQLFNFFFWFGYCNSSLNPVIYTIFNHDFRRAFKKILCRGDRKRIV
SMILES,AC50,outcome
CCCOc1sc(C(=O)N2CCC(c3cc(CN)ccc3F)CC2)c(C)c1Br,23.2 µM (active),–
Nc1cccc2c(N)cccc12,16.8 µM (active),–
NC(=O)N(O)[C@@H]1C=C[C@H](Oc2cccc(Oc3ccc(F)cc3)c2)C1,–,inactive
Cc1oc(-c2ccccc2)nc1CCOc1ccc(C[C@H](Nc2ccccc2C(=O)c2ccccc2)C(=O)O)cc1,35.6 µM (active),–
CCN(CC)CCNc1ccc(CNC=O)c2sc3ccc(OC)cc3c(=O)c12,13.6 µM (active),–

# Molecular target: rat Gamma-Aminobutyric Acid Type B Receptor (GABBR), Gabbr1 (gene 81657) (UniProt Q9Z0U4)
# Assay: NVS_GPCR_rGABBR: NovaScreen (NVS) G Protein-Coupled Receptor Assay for rat Gamma-Aminobutyric Acid Type B Receptor (GABBR) (AID 2283301)
# Summary of the method: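 Radioligand displacement on rat cortical membranes, 1 h, filter-based scintillation counting. Primary screen at 25 uM in duplicate; compounds passing threshold re-tested in concentration-response up to 50 uM; loss of binding fitted against DMSO.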
# Sequence of rat Gamma-Aminobutyric Acid Type B Receptor (GABBR), Gabbr1 (gene 81657) (Q9Z0U4 whole entry, looked up): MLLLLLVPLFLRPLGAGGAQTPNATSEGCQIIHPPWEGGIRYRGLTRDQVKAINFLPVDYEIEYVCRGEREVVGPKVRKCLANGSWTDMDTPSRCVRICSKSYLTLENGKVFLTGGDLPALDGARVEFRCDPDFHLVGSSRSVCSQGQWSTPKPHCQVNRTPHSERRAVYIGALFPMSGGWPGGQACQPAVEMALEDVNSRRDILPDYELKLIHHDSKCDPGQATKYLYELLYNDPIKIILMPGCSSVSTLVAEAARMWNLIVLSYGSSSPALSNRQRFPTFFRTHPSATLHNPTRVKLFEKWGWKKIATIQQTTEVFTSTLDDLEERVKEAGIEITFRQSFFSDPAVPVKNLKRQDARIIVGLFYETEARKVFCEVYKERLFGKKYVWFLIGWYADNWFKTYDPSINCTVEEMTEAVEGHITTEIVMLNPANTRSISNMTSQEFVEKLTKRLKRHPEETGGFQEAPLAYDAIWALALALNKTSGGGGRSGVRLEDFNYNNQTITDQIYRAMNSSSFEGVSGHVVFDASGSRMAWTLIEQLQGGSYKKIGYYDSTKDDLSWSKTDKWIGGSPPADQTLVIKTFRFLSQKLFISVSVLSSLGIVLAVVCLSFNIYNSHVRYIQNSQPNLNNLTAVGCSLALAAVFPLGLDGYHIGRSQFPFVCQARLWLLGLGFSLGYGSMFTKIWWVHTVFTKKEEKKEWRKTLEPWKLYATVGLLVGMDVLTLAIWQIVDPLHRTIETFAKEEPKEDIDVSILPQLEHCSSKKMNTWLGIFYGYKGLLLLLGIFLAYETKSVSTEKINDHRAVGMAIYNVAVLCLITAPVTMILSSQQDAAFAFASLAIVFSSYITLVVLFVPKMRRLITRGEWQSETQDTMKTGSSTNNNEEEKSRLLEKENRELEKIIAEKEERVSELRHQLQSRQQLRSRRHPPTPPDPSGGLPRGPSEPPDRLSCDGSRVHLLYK
row,SMILES,outcome
1,NC(=O)N1C(=O)C(C(=O)c2cc(Cl)cs2)c2cc(F)c(Cl)cc21 (stereo not drawn),inactive
2,Cc1oc(-c2ccccc2)nc1CCOc1ccc(C[C@H](Nc2ccccc2C(=O)c2ccccc2)C(=O)O)cc1,inactive
3,Cc1cc(CCN2CCN(c3nsc4ccccc34)CC2)cc2c1NC(=O)CC2(C)C,inactive

# Reference: PubChem BioAssay (EPA / NIEHS)
